# Screening results deposited in PubChem BioAssay by The Scripps Research Institute Molecular Screening Center.
# Rows were chosen to be rich in hits. Some 2.9% of all compounds tested hit in one or more screens of this group.
# PAFAH1B3 inh – inhibitors of human PAFAH1B3; inhibition, % at 3.39 µM; Q15102; AID 492972; hit rate 0.28% among 340,000; recombinant PAFAH1B3, FP-rhodamine probe, fluorescence polarization;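 active = inhibition above the screen-wide average of all tested compounds plus 3 SD, cut at about 25% in these data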
# Target sequence (Q15102 whole entry, looked up): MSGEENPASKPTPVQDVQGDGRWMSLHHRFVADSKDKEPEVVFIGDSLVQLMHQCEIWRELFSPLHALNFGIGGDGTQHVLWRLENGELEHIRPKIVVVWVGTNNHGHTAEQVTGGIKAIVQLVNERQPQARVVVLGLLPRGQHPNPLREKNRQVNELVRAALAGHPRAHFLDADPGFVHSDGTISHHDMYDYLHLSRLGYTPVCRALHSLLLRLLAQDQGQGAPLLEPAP
# rCAG RNA binder – r(CAG) repeat RNA binding; inhibition, % at 3 µM; TO-PRO-1 dye displacement fluorescence; hit rate 1.3% among 370,000;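 active = inhibition above the plate cutoff, the mean of all test compounds on that plate plus 3 SD, cut at about 35% in these data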;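 note: higher means more dye released from RNA so lower well fluorescence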
# PAFAH2 FP inh – PAFAH2 (human) inhibition; Q99487; recombinant PAFAH2, FP-rhodamine activity probe, fluorescence polarization; inhibition, % at 3.39 µM; hit rate 0.99% among 340,000;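 active = inhibition above the mean over all tested compounds plus 3 SD, cut at about 30% in these data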;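 note: inhibitors block probe labeling of enzyme so polarization drops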
# PAFAH1B2 inh – PAFAH1B2 (human) inhibition | P68402 | recombinant PAFAH1B2, FP-rhodamine activity probe, fluorescence polarization | hit rate 1.2% among 340,000 | inhibition, % at 3.39 µM;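 active = inhibition above the mean of all tested compounds plus 3 SD, cut at about 24% in these data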
# EBNA-1 inh – blocks EBNA-1 binding to DNA | EBNA-1 DNA binding, fluorescence polarization | inhibition, % at 14.8 µM | hit rate 0.34% among 300,000 | AID 1950; in the data active = inhibition above about 28%
# ZTA counter – counter-screen for EBNA-1 inhibitors: inhibitors of Epstein-Barr virus ZTA; P03206; ZTA-DNA binding, fluorescence polarization; inhibition, % at 11 µM; hit rate 0.15% among 320,000; in the data active = inhibition above about 33%
# Target sequence (P03206 whole entry, looked up): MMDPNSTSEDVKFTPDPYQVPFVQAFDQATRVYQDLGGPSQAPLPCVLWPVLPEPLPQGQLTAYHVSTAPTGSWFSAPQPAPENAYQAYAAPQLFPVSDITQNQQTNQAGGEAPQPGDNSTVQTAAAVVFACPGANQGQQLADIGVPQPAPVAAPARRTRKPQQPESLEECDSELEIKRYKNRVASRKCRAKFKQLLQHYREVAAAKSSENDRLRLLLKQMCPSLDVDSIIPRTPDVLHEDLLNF
# rCAG bind conf – r(CAG) RNA repeat binding, confirmation; shares compounds with rCAG RNA binder; TO-PRO-1 dye displacement fluorescence; inhibition, % at 3 µM; hit rate 70% among 4,300;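 active = inhibition above a per-plate cutoff, the mean inhibition of sample wells plus 3 SD, cut at about 35% in these data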;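 note: loss of TO-PRO-1 fluorescence as compound displaces dye from 1x1 AA loop RNA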
# dCAG dye counter – disrupts DNA CAG TO-PRO-1 complex, flagging rCAG hits; shares compounds with rCAG RNA binder; d(CAG) DNA oligo TO-PRO-1 dye displacement, fluorescence; inhibition, % at 3 µM; hit rate 94% among 4,300; AID 652068;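 active = inhibition above its plate's cutoff, the mean test-well inhibition plus 3 SD, cut at about 4.8% in these data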;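 note: hits displace the dye from DNA and so lower well fluorescence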
# Hits are given with their value; 0 = inactive; - = no result given.
SMILES,PAFAH1B3 inh,rCAG RNA binder,PAFAH2 FP inh,PAFAH1B2 inh,EBNA-1 inh,ZTA counter,rCAG bind conf,dCAG dye counter
CCOC(=O)N1CCN(C(=O)C[C@H]2C[C@@]3(C(=O)OC)C(=C[C@H](C(C)(C)C)O[C@@H]3C)N(CCC3=CCCCC3)C2=O)CC1,-,0,-,-,-,-,-,-
O=C(CCCN1C(=O)/C(=C\c2cccs2)SC1=S)Nc1ccc(O)cc1C(=O)O,0,60,0,44,0,0,60,23
O=C(O)/C(=C\c1cccc(F)c1)c1ccc(S(=O)(=O)N2CCCCC2)s1,0,0,0,0,0,0,-,-
COC(=O)C1CN(Cc2ccc(Cl)cc2)CCS(=O)(=O)N1Cc1cn(Cc2ccc(OC)cc2)nn1 (stereo not drawn),-,0,-,-,-,-,-,-
COc1ccccc1C1C(C(C)=O)=C(C)N=c2s/c(=C\c3cc(OC)c(OC)c(OC)c3)c(=O)n21 (stereo not drawn),0,0,0,0,0,0,-,-
COc1ccccc1Cc1c(-c2cccc(Br)c2)nc2ccc(C)cn12,-,0,-,-,-,-,-,-
O=C(Nc1cc(S(=O)(=O)N2CCCCC2)ccc1O)c1ccccc1NS(=O)(=O)c1ccc(F)c(F)c1,0,85.3,47.8,42.9,0,0,87.9,63.7
COc1ccc(CNC(=O)C2CCN(c3nnc(N4CCCC4=O)s3)CC2)cc1,0,0,0,0,0,0,-,-
CN(c1ccc(O)cc1)c1nc(O)c(C2=c3ccccc3=NC2=O)s1,0,48.6,0,0,0,0,0,9.2
Cc1ccc(NS(=O)(=O)c2ccccc2)c(NS(=O)(=O)c2ccccc2)c1,0,49,0,0,-,-,48,13
Cc1cc(N2C(=O)C(O)=C(C(=O)c3ccco3)C2c2cccc(Oc3ccccc3)c2)no1 (stereo not drawn),0,58,0,0,0,0,59,21
Cc1cccc(C)c1NC(=O)C(c1ccnc2ccccc12)n1c(=O)c(-c2ccccc2)nc2ccccc21 (stereo not drawn),-,0,-,-,-,-,-,-
O=S(=O)(Nc1ccc(Br)cc1)c1cccc(NS(=O)(=O)c2cccs2)c1,0,37,43,75,-,-,0,6.9
O=C(CSc1nnc(-c2ccccn2)n1-c1ccc(Cl)cc1)Nc1ccc2c(c1)OCCO2,-,0,-,-,-,-,-,-
O=C(Cc1ccc(NC(=O)C2CCN(C(=O)CCc3ccccc3)CC2)cc1)Nc1cccc(C(=O)N2CCCC2)c1,-,0,-,-,-,-,-,-
O=C(N=Nc1c(O)[nH]c2ccccc12)c1cccs1,0,0,0,0,0,0,-,-
N#Cc1c(-c2ccc(Cl)cc2)cc(-c2ccccc2)nc1SCC(=O)O,0,76,0,0,0,0,84,53
Cc1ccccc1CN1CCCCC(NC(=O)Nc2cccc([N+](=O)[O-])c2)C1=O (stereo not drawn),-,0,-,-,-,-,-,-
CCOC(=O)c1c(-c2ccc(OC)cc2)csc1NC(=O)CCN1C(=O)c2ccccc2C1=O,0,-,0,0,0,0,-,-
Cc1cc(NS(=O)(=O)c2ccc(NC(=O)/C=C/c3cccc(Cl)c3)cc2)no1,0,61.3,0,0,0,0,49.4,17.3
Cc1ccc(C(=O)Nn2c(O)c(C=C3N=c4ccccc4=N3)sc2=S)cc1,0,58,0,0,0,0,40,16
CCOC(=O)Nc1ccccc1C(=O)Nc1cc(C)cc(C)c1,0,0,0,0,0,0,-,-
Nc1ccc(Nc2ccccc2)c(S(=O)(=O)O)c1,0,0,0,0,0,0,-,-
CCc1nnc(NS(=O)(=O)c2ccc(NC(=S)NC(=O)/C=C/c3ccc([N+](=O)[O-])cc3)cc2)s1,0,37.5,0,0,0,0,0,7.7
O=C(O)c1ccc(NC(=O)c2ccc(COc3ccccc3)o2)cc1,0,0,0,0,-,-,-,-
SMILES,PAFAH1B3 inh,rCAG RNA binder,PAFAH2 FP inh,PAFAH1B2 inh,EBNA-1 inh,ZTA counter,rCAG bind conf,dCAG dye counter
Cc1cc(NS(=O)(=O)c2ccc(NC(=S)NC(=O)/C=C/c3ccccc3)cc2)no1,0,71,0,0,0,0,47,17
COc1ccc(NC(=O)Nc2ccc3c(c2)C(=O)N([C@H](C)CO)C[C@H](C)[C@@H](CN(C)Cc2ccc(Cl)c(Cl)c2)OCCCC[C@@H](C)O3)cc1,-,0,-,-,-,-,-,-
CCOc1cc(/C=C2/SC(=S)NC2=O)ccc1OC(=O)c1ccco1,0,72,0,0,0,0,79,43
CC1Cc2cc(/C=C3/SC(=S)NC3=O)ccc2O1 (stereo not drawn),0,37,0,0,0,0,0,5.9
CC[C@]12c3[nH]c4ccc(OC)cc4c3CCN1C(=O)C(CC(=O)NCCN1CCOCC1)C[C@@H]2C(=O)N1CCN(C(=O)c2ccco2)CC1 (stereo partly drawn),0,0,0,0,-,-,-,-
O=C(Nn1c(O)c(C=C2N=c3ccccc3=N2)sc1=S)c1ccccc1,0,51,0,0,0,0,0,9.6
CC1=C(C(=O)Nc2ccccc2)C(c2ccc(C)o2)n2c(s/c(=C\c3ccco3)c2=O)=N1 (stereo not drawn),0,37.9,0,0,-,-,0,7.1
O=C(CN1C(=O)/C(=C/c2ccco2)SC1=S)Nc1ccc(O)c(C(=O)O)c1,0,88.4,0,0,0,0,82.0,47.1
CCCC(C)C(=O)Nc1nnc(CCc2ccccc2)s1 (stereo not drawn),0,0,0,0,0,0,-,-
CCOc1ncccc1C(=O)OCC(=O)Nc1cc(C)ccc1C,0,0,0,0,0,0,-,-
Cc1cc(S(=O)(=O)NC2CCCCC2)ccc1OCC(=O)NCC1CCCO1 (stereo not drawn),0,0,0,0,0,0,-,-
O=C(N/N=C/c1c(O)n(Cc2ccco2)c(=O)[nH]c1=O)c1ccccc1,0,50,0,0,0,0,0,11
COc1ccc(/C=C2\C(=O)NC(=S)N2C(=O)c2ccc(F)cc2)cc1,0,38,0,0,0,0,69,31
CCc1nnc(NS(=O)(=O)c2ccc(N/C=C\C(=O)c3ccc(F)cc3)cc2)s1,0,48,0,0,0,0,61,23
CCCn1c(N)c(N2CCCCC2)c(=O)n(CC(=O)Nc2ccccc2C)c1=O,0,0,0,0,0,0,-,-
O=C(CN1C(=O)/C(=C/c2ccco2)SC1=S)NC1CCS(=O)(=O)C1 (stereo not drawn),0,48.4,0,0,0,0,0,9.4
Cc1ccc(/C=N/n2c(COc3ccccc3)n[nH]c2=S)s1,0,0,0,0,0,0,-,-
CSC1=NSC2=NC(=O)/C(=C/c3coc4ccccc4c3=O)C(=N)N12,0,0,0,0,0,0,-,-
N#Cc1c(Cl)nc(N/N=C/c2ccccc2)c(Cl)c1Cl,0,45,0,0,0,0,0,0
CCOC(=O)N1CCC(=NNC(=O)c2cc3ccccc3cc2O)CC1,0,36.6,0,0,0,0,0,10.9
CCCc1cc2c(O)ccc(O)c2c(=O)o1,-,0,-,-,-,-,-,-
Nc1[nH]c(C(=O)c2ccccc2)c(-c2c(F)cccc2F)c1C(=O)c1ccc(Cl)c(Cl)c1,-,0,-,-,-,-,-,-
